Results filed as inconclusive are left out. A number with no mark means an inactive call. The source made the active and inactive calls. Unless noted, the call rests on the fitted dose curve; in most records, active means well fitted cell-killing curve with a large enough effect in the repeat runs; inconclusive means weak or mixed curves; inactive means flat fitted curve, though single readings scatter.
On the % scale 0 is the no-effect control and ±100 the full control effect.

The first assay can be described thus: qHTS assay to identify small molecule agonists of the progesterone receptor (PR) signaling pathway - cell viability counter screen (AID 1346799; calls by dose curve; further: nearly all actives have a fitted effect of over 45% in size). Conditions: PR-UAS-bla HEK293T viability, CellTiter-Glo luminescence, 16 h; series mostly up to 92.4 µM; activity change, negative = cytotoxicity: at the top concentration. An outline of the steps: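 Using the same plates as the PR reporter screen, HEK293T PR-UAS-bla cells received compounds for 16 hr at 37C and were then lysed with CellTiter-Glo; luminescence was read 30 min later at room temperature.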
On to `NCCc1cnc[nH]1`, for which the “activity change, negative = cytotoxicity” value was 3.16% [at 42.5 µM].

For the molecule `CCC(=O)OC(C)c1ccccc1` (stereo not drawn), the “activity change, negative = cytotoxicity” value is 7.33%.

For the molecule `COc1c(N2C[C@@H]3CCCN[C@@H]3C2)c(F)cc2c(=O)c(C(=O)O)cn(C3CC3)c12`, the “activity change, negative = cytotoxicity” value was 3.46% [at 42.5 µM].

As to `O=S(O)CO`, the “activity change, negative = cytotoxicity” value was 9.27%.

Regarding `O=c1n(CCO)c(=O)n(CCO)c(=O)n1CCO`, the Potency entry is “inactive”.

On to `CCCCOCCOCCOCCCC`, for which the “activity change, negative = cytotoxicity” value was 4.65%.

Take `CO[C@]12C[C@@H](COC(=O)c3cncc(Br)c3)CN(C)[C@@H]1Cc1cn(C)c3cccc2c13`: the “activity change, negative = cytotoxicity” value is -25% [at 42.5 µM].

In the case of `CCc1ccc(O)c(OC)c1`, the “activity change, negative = cytotoxicity” value was -0.167%.

On to `CCCCCCCCS(=O)(=O)Cl`, for which the “activity change, negative = cytotoxicity” value is -5.14%.

As for `CCO[Si](CCC1CCC2OC2C1)(OCC)OCC` (stereo not drawn), the “activity change, negative = cytotoxicity” value was 1.04%.

With `NC(=O)c1ccc([N+](=O)[O-])cc1`, the “activity change, negative = cytotoxicity” value is 0.0539%.

For `CS(=O)(=O)O`, the “activity change, negative = cytotoxicity” value is -4.22%.

As for `O=C(O)CCCc1ccccc1`, the “activity change, negative = cytotoxicity” value was -3.78% [at 42.5 µM].

Consider `N=c1nc(N2CCCCC2)cc(N)n1O`, for which the “activity change, negative = cytotoxicity” value is -0.581% [at 42.5 µM].

A further assay can be described thus: qHTS assay to identify small molecule antagonists of the TGF-beta/Smad signaling pathway - cell viability counter screen (AID 1346824). Further: nearly all actives have a fitted effect of over 50% in size. The following applies: SBE-bla HEK293T viability, CellTiter-Glo luminescence; series mostly up to 76.8 µM; viability change, negative = cytotoxic: at the top concentration. In a few lines:
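SBE-bla HEK 293T cells, incubated overnight, then compound plus 0.25 ng/mL TGF-beta1 (stock added) for 5 hr at 37 C. Viability was read in the same wells by CellTiter-Glo luminescence after 30 min at room temperature.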
`CN1CCC(=C2c3ccccc3CC(=O)c3sccc32)CC1`: the “viability change, negative = cytotoxic” value was 1.16% [at 35.3 µM].

For the molecule `OC[C@]1(O)OC[C@@H](O)[C@H](O)[C@@H]1O`, the Potency entry is “inactive”.

For `CCCCC/C=C\CCC=O`, the “viability change, negative = cytotoxic” value is -7.95%.

With `CCCC(=O)O[C@]1(C(=O)CO)CC[C@H]2[C@@H]3CCC4=CC(=O)CC[C@]4(C)[C@H]3[C@@H](O)C[C@@]21C`, the “viability change, negative = cytotoxic” value is 0.655% [at 35.3 µM].

For the molecule `COC(=O)CCSCCC(=O)OC`, the “viability change, negative = cytotoxic” value was -0.62%.

With `CC(=O)c1ccccc1O`, the “viability change, negative = cytotoxic” value is -1.16%.

With `CC(NC(CCc1ccccc1)C(=O)O)C(=O)N1C(=O)N(C)CC1C(=O)O` (stereo not drawn), the “viability change, negative = cytotoxic” value is 4.33% [at 35.3 µM].

As to `NC(=O)c1ccc(N)cc1`, the “viability change, negative = cytotoxic” value was 3.13%.

`CC(C)OC(=O)c1ccccc1`: the “viability change, negative = cytotoxic” value is -0.0635%.

Turning to `Nc1c2c(nc3ccccc13)CCCC2O` (stereo not drawn), the “viability change, negative = cytotoxic” value is 4.03% [at 35.3 µM].

Turning to `CCCCCCCCCCCCCCCCC`, the “viability change, negative = cytotoxic” value is -1.83%.

Consider `COC(=O)CC(C)=O`, for which the “viability change, negative = cytotoxic” value is 1.22%.

For `COc1ccc2c(c1)c(CC(=O)OCC(=O)O)c(C)n2C(=O)c1ccc(Cl)cc1`, the “viability change, negative = cytotoxic” value was -3.22% [at 35.3 µM].

For the molecule `CCN1CCC[C@H]1CNC(=O)c1c(O)c(Cl)cc(Cl)c1OC`, the “viability change, negative = cytotoxic” value is -8.76% [at 35.3 µM].

On to `O=C(O)c1ccccc1OP(=O)(O)O`, for which the “viability change, negative = cytotoxic” value is -11.7% [at 35.3 µM].

Turning to `CCOC(C)(C)C`, the “viability change, negative = cytotoxic” value was 7.44%.

Regarding `Nc1nc2c(ncn2COC(CO)CO)c(=O)[nH]1`, the “viability change, negative = cytotoxic” value is 12.8% [at 35.3 µM].

Turning to `CCCCCCCCCCCCCC=O`, the viability change, negative = cytotoxic was 6.5% [at 6.97 µM].

Consider `c1cnc(N2CCN(Cc3ccc4c(c3)OCO4)CC2)nc1`, for which the “viability change, negative = cytotoxic” value is -18.9% [at 35.3 µM].

For `CC/C=C\CC/C=C/C(OCC)OCC`, the “viability change, negative = cytotoxic” value is 0.432%.

On to `NCCc1cnc[nH]1`, for which the “viability change, negative = cytotoxic” value was -2.25% [at 35.3 µM].

With `CCC(=O)OC(C)c1ccccc1` (stereo not drawn), the “viability change, negative = cytotoxic” value was -4.35%.

Regarding `O=S(O)CO`, the “viability change, negative = cytotoxic” value is 7.89%.

Take `O=c1n(CCO)c(=O)n(CCO)c(=O)n1CCO`: the Potency entry was “inactive”.

With `CCCCOCCOCCOCCCC`, the “viability change, negative = cytotoxic” value is 0.982%.

Turning to `CO[C@]12C[C@@H](COC(=O)c3cncc(Br)c3)CN(C)[C@@H]1Cc1cn(C)c3cccc2c13`, the “viability change, negative = cytotoxic” value was 4.4% [at 35.3 µM].

`CCc1ccc(O)c(OC)c1`: the “viability change, negative = cytotoxic” value is -6.74%.

Turning to `CCCCCCCCS(=O)(=O)Cl`, the “viability change, negative = cytotoxic” value was 3.64%.

For `CCO[Si](CCC1CCC2OC2C1)(OCC)OCC` (stereo not drawn), the “viability change, negative = cytotoxic” value was 1.27%.

`NC(=O)c1ccc([N+](=O)[O-])cc1`: the “viability change, negative = cytotoxic” value was 2.33%.

`CS(=O)(=O)O`: the “viability change, negative = cytotoxic” value is -3.31%.

For the molecule `O=C(O)CCCc1ccccc1`, the “viability change, negative = cytotoxic” value is 1.58% [at 35.3 µM].

Turning to `O=Cc1cccc([N+](=O)[O-])c1`, the “viability change, negative = cytotoxic” value was -1.27%.

Consider `N=c1nc(N2CCCCC2)cc(N)n1O`, for which the “viability change, negative = cytotoxic” value was -10.4% [at 35.3 µM].

The values above are taken from PubChem BioAssay (Tox21).
